High-throughput results deposited in PubChem by Sanford-Burnham Center for Chemical Genomics.
Shown is part of a subset that was picked to be rich in hits.
Artemis inh: blocks endonuclease activity of human Artemis; inhibition, % at 10 µM; Q96SD1; actives 0.78% (n = 30,000); AID 686954; recombinant Artemis, quenched FAM hairpin cleavage fluorescence;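 active = at 10 µM dose, at least 30% inhibition, measured as corrected fluorescence normalized to stimulator and neutral control wells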
Target sequence (Q96SD1 whole entry, looked up): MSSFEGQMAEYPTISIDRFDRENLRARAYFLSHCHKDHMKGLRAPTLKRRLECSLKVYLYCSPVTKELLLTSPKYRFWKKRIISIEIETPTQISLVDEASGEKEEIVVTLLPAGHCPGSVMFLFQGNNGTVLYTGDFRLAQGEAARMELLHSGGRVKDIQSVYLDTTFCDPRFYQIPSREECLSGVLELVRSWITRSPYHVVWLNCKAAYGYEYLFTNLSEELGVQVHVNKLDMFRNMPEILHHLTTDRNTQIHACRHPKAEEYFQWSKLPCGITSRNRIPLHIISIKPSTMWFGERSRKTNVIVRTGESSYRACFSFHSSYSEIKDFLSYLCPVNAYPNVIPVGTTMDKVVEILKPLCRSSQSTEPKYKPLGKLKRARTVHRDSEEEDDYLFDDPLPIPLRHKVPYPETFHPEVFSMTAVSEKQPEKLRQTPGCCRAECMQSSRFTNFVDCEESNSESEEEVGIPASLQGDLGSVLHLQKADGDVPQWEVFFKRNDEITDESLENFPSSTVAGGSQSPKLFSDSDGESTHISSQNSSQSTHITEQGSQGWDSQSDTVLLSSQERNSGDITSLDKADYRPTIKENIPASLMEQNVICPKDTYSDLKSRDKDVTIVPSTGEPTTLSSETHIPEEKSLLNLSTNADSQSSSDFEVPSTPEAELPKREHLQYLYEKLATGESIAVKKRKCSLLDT
Numbers without * were called inactive.

SMILES	Artemis inh
O=C1c2ccccc2C(=O)c2c1oc(C(F)(F)F)c2C(=O)c1ccccc1	41.6*
Fc1ccccc1Cc1nnc2n1N=C(c1ccc(Cl)cc1)CS2	2.1
CC(C)c1ccc(Nc2nc(NCc3ccco3)nc(N3CCOCC3)n2)cc1	21.4
CCc1cccc(NC(=O)CCSCCC(=O)Nc2cccc(CC)c2)c1	8.8
CCCSc1nc2sc3c(c2c(=O)[nH]1)CCN(Cc1ccccc1)C3	21.4
COC(=O)c1ccc(C2/C(=C(/O)c3ccc(OC(C)C)cc3)C(=O)C(=O)N2c2cc(C)on2)cc1 (centres undefined)	31.9*
c1ccc(N2CCN(c3nc(-c4ccccn4)nc4ccccc34)CC2)cc1	93.1*
COc1ccc(CN2CCn3ncc(C(=O)Nc4cc(C)cc(C)c4)c3C2=O)cc1	4.0
O=C1c2ccncc2C(=O)N1Cc1cccc(Cl)c1	3.7
CC1(C)N([O-])C2=C(c3ccccc3C2=O)[N+](=O)C1(C)C	4.5
CCCC(C(=O)NCc1ccco1)N(C(=O)CNS(=O)(=O)c1ccccc1)c1ccccc1OC (centres undefined)	-7.1
C#CC(CC)(CC)NC(=S)Nc1cccc(C(C)=O)c1	5.1
c1coc(CNc2nc(N3CCCCC3)nc3ccccc23)c1	5.7
Cc1ccc(/C=N/N2CCN(Cc3cccc4ccccc34)CC2)o1	-3.3
O=C(Nc1cccc(C(F)(F)F)c1)c1ccc2nc(-c3ccco3)c(-c3ccco3)nc2c1	41.8*
CCOc1ccc(S(=O)(=O)N(CC(=O)N/N=C/c2ccc(-c3ccc([N+](=O)[O-])cc3)o2)c2ccccc2)cc1	26.7
CC(C)CC(=O)Nc1cc(NC(=O)CC(C)C)cc(C(=O)NC(C)(C)C)c1	-8.7
CCOc1cccc(-c2nn3c(-c4cc(C)[nH]n4)nnc3s2)c1	5.7
CC(C)C(=O)Nc1ccc(N2CCCC2)cc1	8.4
C=CCSc1nnc(-c2ccccc2N=Cc2c(C)[nH]n(-c3ccccc3)c2=O)c(=O)[nH]1	-2.5
CCOC(=O)C(C(=O)OCC)C(C(=O)OCC)N1CCOCC1 (centres undefined)	-0.5
CCCS(=O)(=O)c1c(S(=O)(=O)CCC)c2cnccn2c1C(=O)c1ccc(Cl)cc1	3.4
Cc1ccccc1N(Cc1nnc2n1CCCCC2)C(=O)Nc1ccccc1	-6.0
COc1ccc(C(=O)c2ccc(Cl)cc2)cc1	-1.5
COC(=O)c1nn(-c2ccccc2)c(Sc2ccc(C)cc2)c1/C=N/O	-1.6
SMILES	Artemis inh
CN1C(=O)NC(c2ccccc2)C2=C1CN(c1ccc3ccccc3c1)C2=O (centres undefined)	1.5
Fc1ccc(C2=Nn3c(nnc3-c3n[nH]c4c3CCC4)SC2)cc1	5.0
COc1ccc(Nc2nc(NCc3ccco3)nc(N/N=C/c3ccccc3)n2)cc1	71.9*
COc1ccc([N+](=O)[O-])cc1NC(=S)NC(NC(=O)C(c1ccccc1)c1ccccc1)C(Cl)(Cl)Cl (centres undefined)	4.7
O=C1C(C=Nc2ccccc2)=C(O)c2ccccc21	3.9
Cc1c(-c2nc(N)nc(Nc3ccccc3)n2)oc2ccccc12	52.1*
Cc1cc(C(=O)N/N=C/c2cc(Br)ccc2OC(=O)c2ccccc2)n[nH]1	9.6
COc1ccc(CS(=O)(=O)/C(Cl)=C(/Cl)C(=O)Nc2ccc(OC)nc2)cc1	10.8
Cc1csc(NC(=O)Cc2nn(C)c(=O)c3ccccc23)n1	0.8
Cc1ccc(-c2cc(C(F)F)n3ncc(C(=O)Nc4c(C)nn(Cc5c(Cl)cccc5Cl)c4C)c3n2)cc1	32.5*
O=C(Nc1c(Cl)cc(Cl)cc1C(=O)NCc1cccnc1)c1ccc(Cl)cc1Cl	0.0
CCc1nc(C)c(C#N)c2cc(OC)c(OC)cc12	4.0
O=c1c2ccccc2nc2n1C(CSc1ccc(Br)cc1)CN2 (centres undefined)	-9.3
CCC1(CC)NC(=O)N(CC(=O)Nc2sc3c(c2C(N)=O)CCC3)C1=O	17.7
CCNC(=O)CN1c2cccc3cccc(c23)S1(=O)=O	8.2
CN(CCC(=O)Nc1ccc(Br)cc1)Cc1ccccc1	0.3
Cc1ccc(/C=N\NC(=O)C2COc3cc4ccccc4cc3O2)o1 (centres undefined)	4.3
Cc1cc(C)cc(OCc2nnc(SCC(=O)N3CCN(c4ccccc4)CC3)o2)c1	5.8
c1ccc2c(c1)OCC(c1csc3ncnc(N4CCCC4)c13)O2 (centres undefined)	4.5
C#CCOC(=O)c1ccc(-n2cncn2)nc1	-0.5
O=C(NNC(=O)c1cc(-c2ccc(Cl)cc2Cl)nc2ccccc12)Nc1ccccc1	5.8
O=C(NCCCn1ccnc1)C(Cc1ccc([N+](=O)[O-])cc1)N1C(=O)c2ccccc2C1=O (centres undefined)	2.3
Cc1[nH][nH]c(=O)c1C(c1c(C)[nH][nH]c1=O)c1cn(Cc2cccc3ccccc23)c2ccccc12	46.9*
O=C(COc1ccccc1)NNc1c2ccccc2nc2ccccc12	11.9
Cc1ccc(/C(N)=N/OC(=O)COc2ccccc2Cl)cc1	5.0
SMILES	Artemis inh
CSC1=N/C(=C\c2ccc(C)o2)C(=O)S1	7.5
Cc1cc(C)n(-c2nc(NCCO)c3c4c(sc3n2)CCCC4)n1	-1.6
C=CCSC1=Nc2sccc2C2=NC(=O)CN12	2.5
O=C1CS/C(=N\c2ccccn2)N1C1CCCCC1	-1.5
Cc1[nH]n(-c2ccccc2)c(=O)c1C(C[N+](=O)[O-])c1ccc(Br)cc1 (centres undefined)	34.4*
COc1cccc(/C=N\n2c(C)nnc2C)c1OC	-4.9
Cc1ccc(NS(=O)(=O)c2ccc(NC(=O)[C@@H]3CCCC[C@@H]3C(=O)O)cc2)c(C)c1	-1.7
Cc1ccc(-c2cc(C(=O)NCc3ccco3)c3ccccc3n2)o1	10.7
CCn1c(SCC(=O)Nc2oc(-c3ccccc3)c(-c3ccccc3)c2C#N)nnc1-c1ccncc1	31.4*
COc1ccc(-c2c(C#N)c(SCC(=O)Nc3ccccc3)nc3c2CCCC3)cc1	11.6
COc1ccc(-c2nnc(SCC(=O)Nc3sc4c(c3C#N)CCC4)n2CC2CCCO2)cc1 (centres undefined)	41.6*
O=C(NCc1ccco1)Nc1ccc2nsnc2c1	9.2
COc1ccc(C(=O)Nc2cc(OC)nc(OC)n2)cc1	13.7
COc1cc(C(=O)NCCOc2cc(C)cc(C)c2)c(Br)c(OC)c1OC	-7.5
O=C(Nc1ccccc1-c1ccccc1)C12CC3CC(CC(C3)C1)C2	8.2
O=C1CC(c2ccco2)Cc2nc(Nc3nc(-c4ccccc4)c4ccccc4n3)ncc21 (centres undefined)	34.2*
CCOc1ccc2nc(NC(=O)C(CCSC)NS(=O)(=O)c3cccs3)sc2c1 (centres undefined)	-0.6
O=C(N/N=C\c1cc(Br)cs1)C1COc2ccccc2O1 (centres undefined)	7.6
Nc1[nH]n2c(=O)cc(-c3ccccc3)nc2c1N=Nc1ccccc1	47.3*
CCOC(=O)CSc1nc(C)c2ccc(C)cc2n1	-5.8
Cc1ccc2c(c1)c1c3n2CCN(C(=O)CN2CCN(C)CC2)C3CCC1 (centres undefined)	7.6
c1ccc(-c2cn3nc4c(nc3n2)CCCC4)cc1	33.6*
CC(C)(C)C(=O)c1cn(CC(=O)NCc2ccc3c(c2)OCO3)c2ccccc12	-5.3
Cc1ccc(-n2c(SCC3CCCCO3)nnc2-c2ccco2)cc1 (centres undefined)	6.7
N#CC1=C(N2CCCCC2)c2cc3c(n2C1=O)CCCC3	3.2
CCCCNc1nc2ccccc2[nH]1	1.3
CC(C)(C)NC(=O)c1ccccc1-c1nc(-c2ccccc2Cl)no1	-7.5
O=C(Nc1ccc(Cl)cc1)c1ccc2c(c1)OCO2	-4.7
Oc1c(Br)cc(C2N=C(c3ccccc3Cl)NO2)cc1Br (centres undefined)	31.2*
Clc1cc(Sc2ccc(Br)cc2)nnc1-c1ccccc1	-10.4
